A short description of test [1]: NCI Yeast Anticancer Drug Screen. Data for the rad50 strain (AID 155).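 Further: 0% = growth of vehicle-only cultures of the same strain.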 To be noted: S. cerevisiae rad50 strain growth inhibition, hits give high values. In a few lines: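 DNA repair mutant yeast, compound exposure, growth read-out; inhibition is taken relative to vehicle.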
Test [2] can be described thus: NCI Yeast Anticancer Drug Screen. Data for the mec2-1 strain (AID 157). To be noted: S. cerevisiae mec2-1 strain, hits give high values. In a few lines:
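Mutant yeast (mec2-1) grown with compound; growth inhibition relative to vehicle control reported.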

Test [3] can be described thus: NCI Yeast Anticancer Drug Screen. Data for the sgs1 mgt1 strain (AID 161).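 Further: 0% = growth of cultures given vehicle only.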 To be noted: S. cerevisiae sgs1 mgt1 strain, hits give high values. In outline: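 Percent growth inhibition was derived by comparing compound-exposed mutant yeast with vehicle-exposed cultures. The strain carries alterations in DNA damage repair.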
Test [4] in a line: NCI Yeast Anticancer Drug Screen. Data for the cln2 rad14 strain (AID 165).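 Further: 0% = growth equal to vehicle treated cultures.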 The conditions noted are these: S. cerevisiae cln2 rad14 strain, hits give high values. In a few lines: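 Readout is yeast growth inhibition versus vehicle-treated controls, using a strain with cln2 and rad14 alterations exposed to compound.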
A short description of test [5]: NCI Yeast Anticancer Drug Screen. Data for the bub3 strain (AID 167). The conditions noted are these: S. cerevisiae bub3 mutant strain, hits give high values. In a few lines:
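In this screen, a yeast mutant lacking normal mitotic checkpoint function is challenged with compound. Relative growth versus vehicle gives the inhibition value.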

Test [6] in a line: NCI Yeast Anticancer Drug Screen. Data for the mlh1 rad18 strain (AID 175). The conditions noted are these: S. cerevisiae mlh1 rad18 strain growth inhibition, hits give high values. In a few lines: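 Genetically defined yeast (DNA repair-deficient) exposed to compounds; growth inhibition determined relative to vehicle.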
[7] abbreviates: at 5.0 µM (retest, dose inferred, filed as 0.5).
Where [8] appears, read: at 50.0 µM (retest, dose inferred, filed as 5.0).

From PubChem BioAssay (NCI) come the findings set out here.

This is part of a sample that, as a whole, favours compounds with a hit. Of some 79,000 tested, about 15% had one in any assay. A number with no mark means an inactive call. Activity calls are given as the source filed them. No stated cut-off is given here; in the data, active means growth inhibition above about 70%; inactive means the rest.

`COC1=CC2=CCC3C(CCC4(C)C(C(C)=O)CCC34)C2(C)CC1` (configuration not stated): the growth inhibition in test [1] (setting [7]) was -8%; in test [1] (setting [8]), 5%; in test [1] (at 50.0 µM), 42.5%; in test [2] (setting [7]) it was -7%; in test [2] (setting [8]), 4%; in test [2] (at 50.0 µM), 13%. Besides, the growth inhibition in test [3] (setting [7]) was -1%; in test [3] (setting [8]), 40%; in test [3] (at 50.0 µM), 49%; in test [4] (setting [7]) it was -2%; in test [4] (setting [8]), 14%; in test [4] (at 50.0 µM) it was 0.75%. Also, the growth inhibition in test [5] (setting [7]) was -17%; in test [5] (setting [8]), -5%; in test [5] (at 50.0 µM), 47.6%; in test [6] (setting [7]) it was -12%; in test [6] (setting [8]), -2%; in test [6] (at 50.0 µM), 51.1%.

For the molecule `NNC(=O)N/N=C(\CC1(O)C(=O)Nc2c(Cl)ccc(Cl)c21)c1ccc(F)cc1` (configuration not stated), the growth inhibition in test [1] (setting [7]) is 79% (active); in test [1] (setting [8]), 91% (active); in test [1] (at 50.0 µM), 56.4%; in test [2] (setting [7]), 50%; in test [2] (setting [8]) it was 80% (active); in test [2] (at 50.0 µM), 39.5%. Moreover, the growth inhibition in test [3] (setting [7]) is 72% (active); in test [3] (setting [8]), 85% (active); in test [3] (at 50.0 µM), 37.4%; in test [4] (setting [7]), 64%; in test [4] (setting [8]), 74% (active); in test [4] (at 50.0 µM), 2.75%. In addition, the growth inhibition was 70% (active) in test [5] (setting [7]); 80% (active) in test [5] (setting [8]); 21.9% in test [5] (at 50.0 µM); 57% in test [6] (setting [7]); 73% (active) in test [6] (setting [8]); 50.3% in test [6] (at 50.0 µM).

Consider `CCOC(=O)CSc1c(C(=O)OCC)c(=O)n(-c2ccccc2)c(=S)n1-c1ccccc1`, for which the growth inhibition in test [1] (setting [7]) is 60%; in test [1] (setting [8]), 90% (active); in test [1] (at 50.0 µM), 85.2% (active); in test [2] (setting [7]), 44%; in test [2] (setting [8]), 89% (active); in test [2] (at 50.0 µM), 87.2% (active). For the same molecule, the growth inhibition in test [3] (setting [7]) is 75% (active); in test [3] (setting [8]), 94% (active); in test [3] (at 50.0 µM) it was 87.8% (active); in test [4] (setting [7]) it was 54%; in test [4] (setting [8]), 91% (active); in test [4] (at 50.0 µM), 80.8% (active). Moreover, the growth inhibition in test [5] (setting [7]) is 31%; in test [5] (setting [8]) it was 90% (active); in test [5] (at 50.0 µM), 85.8% (active); in test [6] (setting [7]), 74% (active); in test [6] (setting [8]), 89% (active); in test [6] (at 50.0 µM), 81.8% (active).

As to `O=C(Cl)c1ccc(N=Nc2ccccc2)cc1`, the growth inhibition in test [1] (setting [7]) was 2%; in test [1] (setting [8]), 31%; in test [1] (at 50.0 µM) it was 69.5%; in test [2] (setting [7]), -1%; in test [2] (setting [8]), 23%; in test [2] (at 50.0 µM), 37%. Besides, the growth inhibition in test [3] (setting [7]) is -1%; in test [3] (setting [8]) it was 14%; in test [3] (at 50.0 µM) it was 47.5%; in test [4] (setting [7]), 0%; in test [4] (setting [8]), 23%; in test [4] (at 50.0 µM), 49.2%. Besides, the growth inhibition in test [5] (setting [7]) was 1%; in test [5] (setting [8]) it was 21%; in test [5] (at 50.0 µM) it was 65.5%; in test [6] (setting [7]) it was 3%; in test [6] (setting [8]), 27%; in test [6] (at 50.0 µM), 80% (active).

`COc1ccc(N=Nc2ccc(O)cc2)cc1`: the growth inhibition is 7% in test [1] (setting [7]); 40% in test [1] (setting [8]); 96.5% (active) in test [1] (at 50.0 µM); -5% in test [2] (setting [7]); 62% in test [2] (setting [8]); 96% (active) in test [2] (at 50.0 µM). Moreover, the growth inhibition in test [3] (setting [7]) was 2%; in test [3] (setting [8]), 16%; in test [3] (at 50.0 µM), 97.5% (active); in test [4] (setting [7]) it was 7%; in test [4] (setting [8]), 59%; in test [4] (at 50.0 µM) it was 92% (active). In addition, the growth inhibition in test [5] (setting [7]) is -22%; in test [5] (setting [8]), 88% (active); in test [5] (at 50.0 µM) it was 96.4% (active); in test [6] (setting [7]) it was 8%; in test [6] (setting [8]), 65%; in test [6] (at 50.0 µM), 97% (active).

For the molecule `COC(=O)[C@]1(C)CCC[C@]2(C)c3ccc(C(C)C)cc3C(=O)C[C@@H]12`, the growth inhibition in test [1] (setting [7]) was 5%; in test [1] (setting [8]), 87% (active); in test [1] (at 50.0 µM), 95.9% (active); in test [2] (setting [7]), 4%; in test [2] (setting [8]), 90% (active); in test [2] (at 50.0 µM), 99% (active). In addition, the growth inhibition is 1% in test [3] (setting [7]); 93% (active) in test [3] (setting [8]); 96.2% (active) in test [3] (at 50.0 µM); 4% in test [4] (setting [7]); 82% (active) in test [4] (setting [8]); 89.5% (active) in test [4] (at 50.0 µM). In addition, the growth inhibition was 6% in test [5] (setting [7]); 88% (active) in test [5] (setting [8]); 97.7% (active) in test [5] (at 50.0 µM); -9% in test [6] (setting [7]); 73% (active) in test [6] (setting [8]); 94.5% (active) in test [6] (at 50.0 µM).

For the molecule `C=CCOc1ccc(C2(c3ccc(OCC=C)cc3)C(=O)Nc3ccccc32)cc1`, the growth inhibition was 1% in test [1] (setting [7]); 90% (active) in test [1] (setting [8]); 84.1% (active) in test [1] (at 50.0 µM); -8% in test [2] (setting [7]); 92% (active) in test [2] (setting [8]); 86.8% (active) in test [2] (at 50.0 µM). Besides, the growth inhibition in test [3] (setting [7]) was 8%; in test [3] (setting [8]) it was 90% (active); in test [3] (at 50.0 µM), 89.2% (active); in test [4] (setting [7]), 24%; in test [4] (setting [8]), 91% (active); in test [4] (at 50.0 µM), 86.5% (active). The growth inhibition in test [5] (setting [7]) is 6%; in test [5] (setting [8]), 93% (active); in test [5] (at 50.0 µM), 87.9% (active); in test [6] (setting [7]) it was 5%; in test [6] (setting [8]) it was 88% (active); in test [6] (at 50.0 µM), 86.6% (active).

Take `O=C1C(=Cc2ccccc2O)N=C(c2ccccc2)N1n1c(-c2ccccc2)nc2ccccc2c1=O`: the growth inhibition in test [1] (setting [7]) was 5%; in test [1] (setting [8]) it was 31%; in test [1] (at 50.0 µM), 58%; in test [2] (setting [7]) it was -3%; in test [2] (setting [8]), 22%; in test [2] (at 50.0 µM) it was 49.2%. Besides, the growth inhibition was 0% in test [3] (setting [7]); 24% in test [3] (setting [8]); 75.7% (active) in test [3] (at 50.0 µM); 8% in test [4] (setting [7]); 33% in test [4] (setting [8]); 50.3% in test [4] (at 50.0 µM). Besides, the growth inhibition in test [5] (setting [7]) is -13%; in test [5] (setting [8]) it was 45%; in test [5] (at 50.0 µM) it was 80.2% (active); in test [6] (setting [7]), 11%; in test [6] (setting [8]) it was 39%; in test [6] (at 50.0 µM), 73.3% (active).

As for `O=C1Oc2ccccc2C(=O)/C1=C/N1C(=O)/C(=C/c2ccc3c(c2)OCO3)SC1=S`, the growth inhibition is 7% in test [1] (setting [7]); 76% (active) in test [1] (setting [8]); 60.9% in test [1] (at 50.0 µM); -7% in test [2] (setting [7]); 78% (active) in test [2] (setting [8]); 47.8% in test [2] (at 50.0 µM). Besides, the growth inhibition was 4% in test [3] (setting [7]); 66% in test [3] (setting [8]); 80.2% (active) in test [3] (at 50.0 µM); -13% in test [4] (setting [7]); 82% (active) in test [4] (setting [8]); 70.5% (active) in test [4] (at 50.0 µM). Further, the growth inhibition in test [5] (setting [7]) is 31%; in test [5] (setting [8]) it was 30%; in test [5] (at 50.0 µM) it was 66.3%; in test [6] (setting [7]) it was -4%; in test [6] (setting [8]) it was 77% (active); in test [6] (at 50.0 µM) it was 44.3%.
